For six compounds, Potency, outcome and max activation results are on record in PubChem BioAssay (Tox21).

Assay [1] concerns the target Progesterone receptor (Homo sapiens) (UniProt P06401). The assay is described as follows: qHTS assay to identify small molecule agonists of the progesterone receptor (PR) signaling pathway (AID 1346784; calls by dose curve; also: nearly all actives have a fitted effect of over 30% in size; also: potency is read from the fitted curve at half-maximal effect). The method in brief: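 Compounds were tested for PR agonism in HEK 293T cells bearing a beta-lactamase gene under UAS control. Treatment lasted 16 hr at 37C; signal came from fluorescence of a FRET substrate.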
(In general: qHTS replaces the single test concentration by a dilution series.)

Assay [2] can be described thus: qHTS assay to identify small molecule antagonists of the progesterone receptor (PR) signaling pathway - cell viability counter screen (AID 1346798). Also: nearly all actives have a fitted effect of over 50% in size. Also: potency is read from the fitted curve at half-maximal effect. The gist of the method:
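Following a 4 hr attachment, PR-UAS-bla HEK293T cells in charcoal-stripped FBS medium were exposed to compounds with R5020 for 16 hr; CellTiter-Glo was added and luminescence read after 30 min at room temperature.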

Assay [3] is described as follows: qHTS assay to identify small molecule agonists of the progesterone receptor (PR) signaling pathway - cell viability counter screen (AID 1346799; calls by dose curve; also: nearly all actives have a fitted effect of over 45% in size; also: potency is read from the fitted curve at half-maximal effect). The method in brief:
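Here, 3,000 PR-UAS-bla HEK293T cells per well were treated with compounds for 16 hr after a 6 hr preincubation at 37C and 5% CO2; cell viability is the CellTiter-Glo luminescence signal.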

Assay [4] can be described thus: qHTS assay to identify small molecule antagonists of the TGF-beta/Smad signaling pathway - cell viability counter screen (AID 1346824). Also: nearly all actives have a fitted effect of over 50% in size. The gist of the method:
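Cytotoxicity counter-screen run in the same wells as the beta-lactamase Smad reporter read: CellTiter-Glo luminescence after 30 min at room temperature. HEK 293T SBE-bla cells had 5 hr compound exposure at 37 C with TGF-beta1 (0.25 ng/mL stock).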

Assay [5] in a line: qHTS assay to identify small molecule agonists of the TGF-beta/Smad signaling pathway - cell viability counter screen (AID 1346829). Also: top concentration of the series differs between compounds; nearly all actives have a fitted effect of over 45% in size. The gist of the method:
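Cytotoxicity counter screen: CellTiter-Glo luminescence (30 min, room temperature) measured in the SBE-bla HEK 293T reporter wells after 5 hr compound treatment at 37 C and the 2 hr substrate step.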

Assay [6] is described as follows: qHTS assay to identify small molecule agonists of the TGF-beta/Smad signaling pathway (AID 1346859; active = well fitted activation curve with a large enough effect in the signal ratio in the repeat runs, not every such curve was filed as active; the % refers to the signal ratio; also: series mostly up to about 77 µM). The gist of the method: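 Each well held 4,000 SBE-bla HEK 293T cells incubated overnight before compound addition; 5 hr later the cleavable FRET substrate went on for 2 hr at room temperature, and fluorescence was read at two emissions.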
The nature of assay [7]: Human pregnane X receptor (PXR) small molecule agonists, qHTS cell viability counter screen (AID 1346977). Also: nearly all actives have a fitted effect of over 50% in size. Also: potency is read from the fitted curve at half-maximal effect. The gist of the method:
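Tox21 qHTS format; PXR-Luc HepG2, 2,000/well, charcoal-stripped FBS 5%. Cpd exposure 24hr. Read: CellTiter-Fluor fluorescence, multiplexed with luciferase.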

A short description of assay [8]: Caspase-3/7 induction in HepG2 cells by small molecules, qHTS assay (AID 1346978). Also: nearly all actives have a fitted effect of over 15% in size. Also: potency is read from the fitted curve at half-maximal effect. The gist of the method:
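Caspase-3/7 induction was measured by Caspase-Glo 3/7 luminescence (30 min, room temperature) after a 17 hr compound exposure of wild-type HepG2 cells seeded at 2,000 per well and pre-incubated 5 hr.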

A short description of assay [9]: Caspase-3/7 induction in CHO-K1 cells by small molecules, qHTS cell viability counter screen (AID 1346979). Also: nearly all actives have a fitted effect of over 35% in size. Also: potency is read from the fitted curve at half-maximal effect. The gist of the method:
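CellTiter-Fluor viability check, qHTS format: wild-type CHO-K1, 16hr compound treatment, 1hr reagent incubation, fluorescence read.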

A short description of assay [10]: Caspase-3/7 induction in CHO-K1 cells by small molecules, qHTS assay (AID 1346980). Also: nearly all actives have a fitted effect of over 15% in size. The method in brief: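 Luminescent Caspase-Glo 3/7 read (30min, room temperature) quantified apoptosis induction. Cells were wild-type CHO-K1, treated with compound for 17hr at 37 C and 5% CO2.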
Assay [11] in a line: Caspase-3/7 induction in HepG2 cells by small molecules, qHTS cell viability counter screen (AID 1346981). Also: nearly all actives have a fitted effect of over 30% in size. Also: potency is read from the fitted curve at half-maximal effect. The gist of the method:
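HepG2, WT, 2,000 cells/well; 5 hr pre-incubation 37 C/5% CO2; compound pin-transferred from DMSO; 16 hr exposure; CellTiter-Fluor, 1 hr; fluorescence read.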

The target of assay [12] is Cytochrome P450 2D6 (Homo sapiens) (UniProt P10635). The experiment in a line: Cytochrome P450 Family 2 Subfamily D Member 6 (CYP2D6) small molecule antagonists: luciferase reporter qHTS assay (AID 1671196). Also: nearly all actives have a fitted effect of over 50% in size. Also: potency is read from the fitted curve at half-maximal effect. The gist of the method:
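Read-out is luminescence from luciferin formed by CYP2D6 turnover of a proluciferin substrate, recorded as relative luminescence units. Reactions ran 1 h at room temperature after NADPH regeneration solution was added.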

Assay [13] deals with Cytochrome P450 2C19 (Homo sapiens) (UniProt P33261). The assay is described as follows: Cytochrome P450 Family 2 Subfamily C Member 19 (CYP2C19) small molecule antagonists: luciferase reporter qHTS assay (AID 1671197). Also: nearly all actives have a fitted effect of over 65% in size. Also: potency is read from the fitted curve at half-maximal effect. The method in brief: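 Luminescent readout of CYP2C19 activity: luciferin product detected 20 min after adding detection reagent. Before that, compound and enzyme-substrate mix preincubated 10 min at room temperature; NADPH-regenerating system started a 1 h, 37C reaction. Ketoconazole as positive control.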
Sequence of Cytochrome P450 2C19 (Homo sapiens) (P33261 whole entry, looked up): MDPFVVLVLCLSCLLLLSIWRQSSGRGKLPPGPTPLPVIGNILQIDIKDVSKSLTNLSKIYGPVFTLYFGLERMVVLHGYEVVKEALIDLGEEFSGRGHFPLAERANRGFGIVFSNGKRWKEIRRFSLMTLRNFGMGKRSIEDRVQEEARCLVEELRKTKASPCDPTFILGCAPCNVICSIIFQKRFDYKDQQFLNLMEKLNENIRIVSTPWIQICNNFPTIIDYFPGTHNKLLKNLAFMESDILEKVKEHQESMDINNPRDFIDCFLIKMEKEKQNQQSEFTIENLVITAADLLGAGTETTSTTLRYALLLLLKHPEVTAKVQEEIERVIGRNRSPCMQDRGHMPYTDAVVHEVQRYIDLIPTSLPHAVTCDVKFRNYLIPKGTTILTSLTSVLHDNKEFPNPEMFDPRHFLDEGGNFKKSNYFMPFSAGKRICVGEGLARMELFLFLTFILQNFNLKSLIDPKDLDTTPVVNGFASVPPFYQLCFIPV
On the technique in general: A reporter such as luciferase makes a cellular process visible.

In assay [14] the target is Thyrotropin-releasing hormone receptor (Homo sapiens) (UniProt P34981). The assay is described as follows: qHTS assay to identify small molecule antagonists of the thyrotropin-releasing hormone receptor (TRHR) signaling pathway (AID 1346877; active = well fitted inhibition curve with a large enough effect in the repeat runs, not every such curve was filed as active; also: series mostly up to about 51 µM). The method in brief: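 Intracellular calcium fluorescence, read kinetically every second over 3 min, reports TRH-evoked signalling in HEK293 cells carrying TRHR. Test compounds were added 5 min ahead of a 1 nM TRH challenge.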
Sequence of Thyrotropin-releasing hormone receptor (Homo sapiens) (P34981 whole entry, looked up): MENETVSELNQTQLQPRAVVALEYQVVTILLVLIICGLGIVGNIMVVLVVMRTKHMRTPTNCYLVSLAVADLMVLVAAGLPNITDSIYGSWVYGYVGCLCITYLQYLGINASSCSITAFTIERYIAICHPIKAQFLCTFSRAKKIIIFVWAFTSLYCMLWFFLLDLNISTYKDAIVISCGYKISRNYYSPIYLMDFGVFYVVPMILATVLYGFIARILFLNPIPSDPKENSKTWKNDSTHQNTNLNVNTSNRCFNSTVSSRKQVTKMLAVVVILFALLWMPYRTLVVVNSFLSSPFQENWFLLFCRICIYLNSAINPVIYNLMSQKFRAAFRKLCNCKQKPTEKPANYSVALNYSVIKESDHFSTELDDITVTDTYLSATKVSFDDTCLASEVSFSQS

Assay [15] shares this target. The experiment in a line: qHTS assay to identify small molecule agonists of the thyrotropin-releasing hormone receptor (TRHR) signaling pathway (AID 1346891; calls by dose curve; also: series mostly up to about 58 µM). The gist of the method: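 Screening of agonists relied on calcium signalling in HEK293 cells expressing human TRHR: dye loading 2 h at 37 °C preceded compound addition and a 3-min fluorescence time course.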

For assay [16], the target named is Nuclear receptor subfamily 1 group I member 2 (Homo sapiens) (UniProt O75469). The assay is described as follows: Human pregnane X receptor (PXR) small molecule agonists, qHTS assay (AID 1346982). Also: nearly all actives have a fitted effect of over 35% in size. Also: potency is read from the fitted curve at half-maximal effect. The gist of the method:
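Luciferase signal from ONE-Glo (30 min, room temperature) measured activation of hPXR-driven CYP3A4 reporter expression in PXR-Luc HepG2 cells treated with compounds for 24 hr at 37 C.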

The target of assay [17] is Nuclear receptor subfamily 1 group I member 2 (Rattus norvegicus) (UniProt Q9R1A7). The assay is described as follows: Rat pregnane X receptor (rPXR) activation by small molecules, qHTS assay (AID 1346983). Also: nearly all actives have a fitted effect of over 20% in size. Also: potency is read from the fitted curve at half-maximal effect. The settings on record: rPXR luciferase reporter cells, One-Glo luminescence, 24 h; max activation: stronger effect = higher value. The gist of the method: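 Luminescent readout (One-Glo luciferase, 30 min room temperature) followed 24 hr compound treatment at 37 C of rPXR cells plated 2,000 per well and preincubated 5hr; qHTS format with compounds delivered in DMSO.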
Sequence of Nuclear receptor subfamily 1 group I member 2 (Rattus norvegicus) (Q9R1A7 whole entry, looked up): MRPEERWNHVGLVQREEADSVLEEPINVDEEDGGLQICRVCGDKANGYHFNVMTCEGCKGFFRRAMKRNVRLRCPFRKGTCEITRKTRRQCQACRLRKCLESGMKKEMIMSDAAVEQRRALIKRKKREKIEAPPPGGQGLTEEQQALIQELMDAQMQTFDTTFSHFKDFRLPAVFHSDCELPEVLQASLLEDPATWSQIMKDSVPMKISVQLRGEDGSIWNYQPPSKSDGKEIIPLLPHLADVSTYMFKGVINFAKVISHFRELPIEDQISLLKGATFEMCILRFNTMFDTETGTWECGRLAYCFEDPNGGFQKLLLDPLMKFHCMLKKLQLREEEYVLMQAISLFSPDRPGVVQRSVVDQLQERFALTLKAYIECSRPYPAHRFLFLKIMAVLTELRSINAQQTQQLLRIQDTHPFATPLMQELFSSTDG

The target of assay [18] is Nuclear receptor subfamily 1 group I member 2 (Homo sapiens) (UniProt O75469). The experiment in a line: CYP3A4 induction through human pregnane X receptor (PXR) by small molecules, qHTS assay (AID 1346984). Also: nearly all actives have a fitted effect of over 40% in size. The gist of the method: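 Luminescence readout: luciferase signal after One-Glo (30 min, room temperature), following 3 h at 37C with 3uM final Luciferin-IPA P450 substrate. Cells were DPX-2 (HepG2, PXR/CYP3A4-luc co-transfected) dosed for 24 h.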
Sequence of Nuclear receptor subfamily 1 group I member 2 (Homo sapiens) (O75469 whole entry, looked up): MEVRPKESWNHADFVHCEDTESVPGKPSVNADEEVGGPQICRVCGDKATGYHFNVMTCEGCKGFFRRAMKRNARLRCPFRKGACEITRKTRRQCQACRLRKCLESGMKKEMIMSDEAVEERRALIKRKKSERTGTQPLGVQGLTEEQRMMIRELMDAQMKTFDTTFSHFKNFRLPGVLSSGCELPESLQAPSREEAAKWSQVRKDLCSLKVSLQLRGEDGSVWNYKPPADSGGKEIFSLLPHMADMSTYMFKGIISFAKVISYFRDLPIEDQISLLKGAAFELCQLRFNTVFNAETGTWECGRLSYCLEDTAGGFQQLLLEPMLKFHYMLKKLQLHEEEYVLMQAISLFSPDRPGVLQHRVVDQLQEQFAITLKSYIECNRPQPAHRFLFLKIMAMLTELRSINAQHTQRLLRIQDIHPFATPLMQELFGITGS

The target is the same in assay [19]. The experiment in a line: Human pregnane X receptor (PXR) activation by small molecules, qHTS assay (AID 1346985). Also: nearly all actives have a fitted effect of over 40% in size. The gist of the method:
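DPX-2 cells (HepG2 co-transfected with a PXR response element and a CYP3A4-promoter luciferase construct) were seeded at 2,000 per well, rested 5 hr at 37C, then exposed to DMSO-dissolved compounds for 24 hr. Activation was read as luciferase luminescence.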

“And” between values parts separate entries of the source, which are not always exact repeats. Identical values can stand only once. Results filed as inconclusive are left out. More than one record can exist for a structure, and the calls need not agree. The source made the active and inactive calls. Unless noted, calls follow the shape of the dose curve; as a rule, active = well fitted curve in the direction sought with a large enough effect in the repeat runs; inconclusive = weak or mixed curves; inactive = no such curve, though single readings can be large; an effect the other way counts as inactive or inconclusive.
% is scaled to controls: 0 for no effect and ±100 for the full control effect.

Sequence of Cytochrome P450 2D6 (Homo sapiens) (P10635 whole entry, looked up): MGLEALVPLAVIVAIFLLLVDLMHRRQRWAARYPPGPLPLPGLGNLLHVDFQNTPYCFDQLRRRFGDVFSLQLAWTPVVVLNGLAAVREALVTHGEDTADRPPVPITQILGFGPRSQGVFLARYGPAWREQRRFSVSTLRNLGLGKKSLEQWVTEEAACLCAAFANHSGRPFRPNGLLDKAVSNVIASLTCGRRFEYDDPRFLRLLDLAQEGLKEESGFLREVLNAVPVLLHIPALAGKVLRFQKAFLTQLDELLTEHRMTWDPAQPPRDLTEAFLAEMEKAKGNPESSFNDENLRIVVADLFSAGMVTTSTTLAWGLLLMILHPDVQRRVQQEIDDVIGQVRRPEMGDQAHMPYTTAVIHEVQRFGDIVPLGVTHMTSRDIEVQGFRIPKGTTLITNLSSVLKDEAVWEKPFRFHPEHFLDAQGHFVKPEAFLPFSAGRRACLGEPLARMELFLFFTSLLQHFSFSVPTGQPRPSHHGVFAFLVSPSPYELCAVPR
Sequence of Progesterone receptor (Homo sapiens) (P06401 whole entry, looked up): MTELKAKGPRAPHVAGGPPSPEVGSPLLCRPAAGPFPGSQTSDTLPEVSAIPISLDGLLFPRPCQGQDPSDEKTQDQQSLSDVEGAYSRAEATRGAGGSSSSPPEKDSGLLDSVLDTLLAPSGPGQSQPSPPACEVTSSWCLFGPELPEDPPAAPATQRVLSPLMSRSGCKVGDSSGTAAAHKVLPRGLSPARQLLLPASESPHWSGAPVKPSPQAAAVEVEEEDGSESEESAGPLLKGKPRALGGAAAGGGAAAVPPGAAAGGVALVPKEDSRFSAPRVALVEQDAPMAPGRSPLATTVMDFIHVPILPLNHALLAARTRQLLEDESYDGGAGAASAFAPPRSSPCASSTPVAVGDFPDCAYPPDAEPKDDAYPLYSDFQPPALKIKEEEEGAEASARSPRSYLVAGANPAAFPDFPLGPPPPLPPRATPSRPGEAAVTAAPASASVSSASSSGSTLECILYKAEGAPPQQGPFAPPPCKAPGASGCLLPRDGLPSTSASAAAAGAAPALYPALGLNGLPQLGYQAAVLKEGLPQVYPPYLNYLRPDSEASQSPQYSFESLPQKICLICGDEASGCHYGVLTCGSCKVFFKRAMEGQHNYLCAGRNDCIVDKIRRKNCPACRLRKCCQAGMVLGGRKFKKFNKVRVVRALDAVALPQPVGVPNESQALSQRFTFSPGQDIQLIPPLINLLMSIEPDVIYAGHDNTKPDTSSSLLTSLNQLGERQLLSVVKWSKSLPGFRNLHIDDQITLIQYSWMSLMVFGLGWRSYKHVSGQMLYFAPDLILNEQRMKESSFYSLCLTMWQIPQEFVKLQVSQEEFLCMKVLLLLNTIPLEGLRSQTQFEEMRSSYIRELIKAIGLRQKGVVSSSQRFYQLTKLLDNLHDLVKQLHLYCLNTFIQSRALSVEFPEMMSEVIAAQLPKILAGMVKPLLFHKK

As to `CC(=O)Nc1c(I)c(NC(C)=O)c(I)c(C(=O)O)c1I`, the Potency result in assay [1], in assay [2], in [3], in [4], in assay [5] and in [7] was “inactive” throughout. For the same compound, the Potency result in [8], in [9], in assay [10], in [11] and in assay [12] was “inactive” throughout. Moreover, in [6], the call was inactive. Further, in assay [13], the Potency entry is “inactive and 79.6 µM (active)”.

For `O=CC(=O)c1ccccc1`, the Potency entry in assay [1], in [2], in [3], in assay [4], in assay [5] and in assay [14] was “inactive” in each case. The Potency entry in assay [15], in assay [7], in assay [8], in assay [10], in assay [11] and in assay [16] was “inactive” each time. Moreover, in assay [6], the result was inactive. Besides, the Potency in assay [12] was 12.6 µM (active); in assay [13], 35.6 µM (active).

`CN(C)CCOC(C)(c1ccccc1)c1ccccn1` (configuration not stated): the Potency entry in assay [1], in [2], in assay [3], in [4], in assay [5] and in [7] was “inactive” throughout. The Potency result in assay [8], in assay [9], in assay [10] and in assay [11] was “inactive” throughout. Besides, the result in assay [6] was inactive. Further, the Potency is 17.9 µM (active) and 20 µM (active) and 13.8 µM (active) in assay [12]; 40 µM (active) and inactive in [13].

As to `CC1(C)O[C@@H]2C[C@H]3[C@@H]4CCC5=CC(=O)C=C[C@]5(C)[C@@]4(F)[C@@H](O)C[C@]3(C)[C@]2(C(=O)CO)O1`, the Potency was 3.5 nM (active) and 3.9 nM (active) and 3.8 nM (active) in [1]; 12.6 µM (active) in assay [17]; 31.9 µM (active) and inactive in assay [12]. Further, the Potency result in assay [2], in assay [3], in assay [4], in [5], in assay [7] and in [8] was “inactive” in each case. For the same compound, the Potency entry in assay [9], in assay [10], in assay [11] and in assay [13] was “inactive” in each case. Further, the call in assay [6] was inactive.

In the case of `CCN(Cc1c(F)cccc1Cl)c1c([N+](=O)[O-])cc(C(F)(F)F)cc1[N+](=O)[O-]`, the Potency result in [1], in assay [4], in [5], in [14], in assay [15] and in assay [7] was “inactive” each time. Further, the Potency result in [8], in [10], in [11] and in [12] was “inactive” in each case. Besides, the Potency in assay [2] was 21.7 µM (active); in assay [3], 8.63 µM (active); in [9] it was 54.5 µM (active); in [16] it was 8.63 µM (active); in [13] it was 2.24 µM (active). In [6], the call was inactive.

For `CN(C)C(=S)SC(=S)N(C)C`, the Potency entry in assay [1], in assay [4], in assay [5], in [14], in assay [15] and in assay [10] was “inactive” each time. For the same compound, the Potency entry in assay [18] is “inactive”. The Potency in assay [2] was 994 nM (active) and 969 nM (active) and 750 nM (active); in [3], 2.22 µM (active) and 1.22 µM (active) and 266 nM (active); in assay [7] it was 7.08 µM (active) and 545 nM (active) and 2.66 µM (active); in [8], 4.98 µM (active) and 770 nM (active) and 3.76 µM (active); in assay [11], 30.6 µM (active); in [13], 16.3 µM (active) and 20 µM (active) and 7.76 µM (active). The compound was called inactive in assay [6] and in assay [19]. Moreover, the max activation in assay [17] was -4.94% (inactive).
